Most compounds without a hit are left out; they make up all but 17% or so of the library.
HepG2 tox – HepG2 cytotoxicity, counter-screen for TGF-b inhibitors. HepG2 CAGA-GFP viability, ATP luminescence, 18 h. Potency, µM (titrated, usually from 46.1 µM), for the others: top-dose activity change, negative = cytotoxicity, usual class: cytotoxic. hit rate 0.76% among 410,000. AID 588856
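HepG2 CAGA-GFP cells (1000/well, DMEM with 1% FBS) received compound, then TGF-beta at 500 pg/mL final, and were incubated 18 hours at 37 degrees C. Viability was read by CellTiter-Glo luminescence. Media-only wells were set as complete cell-killing and DMSO as no toxicity.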
TGFb SMAD3 inh – blocks TGF-b signaling; HepG2 CAGA-GFP TGF-b/SMAD3 reporter, GFP fluorescence, 18 h; TGF-beta stimulated, 500 pg/mL final; Potency, µM (top dose mostly 46.1 µM), for inactives: at the highest dose activity, negative = inhibition, usual class: inhibitors; hit rate 1.2% among 410,000; further: on the % scale 0 is the no-effect control and ±100 the full control effect; nearly all actives have a fitted effect of over 65% in size
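First, reporter cells (HEPG2 CAGA-GFP) rested 2 h at 37 degrees C. Next, compounds were pinned in and TGF-beta added to 500 pg/mL final. After 18 h, GFP was imaged per cell and summed per well.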
ATXN2 expr inh – reduces ATXN2 reporter expression in HEK-293 cells | HEK-293 ATXN2-luciferase reporter, luminescence, 24 h | Potency, µM (top dose mostly 57 µM), without a hit: top-dose activity change, negative = inhibition, usual class: inhibitors | hit rate 0.72% among 360,000 | AID 1745845; further: on the % scale 0 is the no-effect control and ±100 the full control effect; nearly all actives have a fitted effect of over 55% in size
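ATXN2-luciferase reporter cells (luciferase flanked by upstream and downstream ATXN2 gene portions) were treated 24 h at 37 °C with compounds at up to 57 uM. SteadyGlo luminescence gave expression; GF-AFC fluorescence gave viability.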
TDP1 cell noCPT – qHTS for Inhibitors of human tyrosyl-DNA phosphodiesterase 1 (TDP1): qHTS in cells in absence of CPT; hit rate 15% among 420,000; Potency, µM (highest dose often 46.2 µM), inactives show at the top dose activity change, negative = growth inhibition, hits mostly inhibitors; DT40 Tdp1-/- hTDP1 cells, no CPT, ATP luminescence, 48 h; AID 686978, 2013; further: on the % scale 0 is the no-effect control and ±100 the full control effect; nearly all actives have a fitted effect of over 55% in size
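Chicken DT40 Tdp1-/- cells stably complemented with human TDP1 were seeded at 400 cells/well with DMSO in place of 20 nM camptothecin. After compound pinning, cells grew at least 48 hr at 37 °C; viability read by CellTiter-Glo luminescence.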
ATXN viability – viability counter-screen for ATXN expression inhibitors; S2 cells (HEK-293 line with an ATXN2-luciferase reporter) viability, CellTiter-Fluor protease fluorescence, 24 h; Potency, µM (doses to about 56.7 µM), most hits filed as cytotoxic; hit rate 0.49% among 400,000; AID 651635; further: nearly all actives have a fitted effect of over 40% in size
DT40 TDP1 CPT – growth inhibition of DT40 Tdp1-/-;hTDP1 cells with camptothecin (screen for TDP1 inhibitors). chicken DT40 Tdp1-/-;hTDP1 cells + 20 nM CPT, ATP luminescence, 48 h. Potency, µM (series often up to 46.2 µM), for inactives: top-dose activity change, negative = growth inhibition, most hits filed as inhibitors. hit rate 12% among 420,000. AID 686979; further: on the % scale 0 is the no-effect control and ±100 the full control effect; nearly all actives have a fitted effect of over 55% in size
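Cell growth measured by CellTiter-Glo luminescence after a minimum 48 h, 37 C compound exposure with 20 nM CPT in Tdp1-knockout DT40 cells stably expressing hTDP1, seeded 400/well; qHTS titration format.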
An asterisk follows results filed as active; i = inactive; ? = inconclusive; nt = not tested or not shown; [ ] = remark or other dose. The call rests on the fitted dose curve; in most records, active means well fitted curve in the direction sought with a large enough effect; inconclusive means small, poorly fitted or top-dose-only effect, or another doubt; inactive means no such curve, though single readings can be large; an effect the other way counts as inactive or inconclusive. Potency means the concentration at half of the fitted maximal effect.

SMILES	HepG2 tox	TGFb SMAD3 inh	ATXN2 expr inh	TDP1 cell noCPT	ATXN viability	DT40 TDP1 CPT
N#Cc1cccc(NC(=O)C2CCN(c3ncccn3)CC2)c1	-1.0%	-17.5%	7.6%	3.1%	i	-15.6%
CNc1nc(Oc2cccc(F)c2)c2sccc2n1	-0.5%	16.8%	0.2%	-25.9%	i	-23.7%
COc1ccc(CCNC(=O)CCc2c(C)c3cc4c(C)c(C)oc4cc3oc2=O)cc1	-25.0%	-26.4%	nt	20.6µM*	nt	10.3µM*
Cc1cccc(C)c1NC(=O)C(c1ccccc1)N1CCC(c2ccccc2)CC1 (stereo not given)	nt	nt	nt	14.6µM*	nt	?
O=C(c1ccc2nsnc2c1)N1CCN(c2ccc([N+](=O)[O-])cc2)CC1	-27.9%	?	nt	20.6µM*	?	20.6µM*
C[C@@H]1CN(Cc2ccc3c(c2)CN(Cc2cccc(O)c2)CCO3)C[C@H](C)O1	nt	nt	nt	?	i	-1.0%[9.04 µM]
O=C(NCCc1ccc(Cl)cc1)C(=O)NCC(c1ccco1)S(=O)(=O)c1ccccc1 (stereo not given)	-4.6%	0.0%	nt	-8.8%	nt	-9.5%
COC(=O)C1(Cc2ccccc2)NC(c2ccc(F)cc2)C2C(=O)N(C)C(=O)C21 (stereo not given)	4.3%	-21.5%	-17.3%	?	i	-15.1%
COc1cccc(-c2ccc3ncnc(N(C)C)c3c2)c1	nt	nt	nt	?	nt	20.6µM*
Clc1ccc(SCCN2CCNCC2)cc1	-2.4%	4.2%	nt	18.4µM*	i	?
NC(=O)Nc1cc(-c2ccc(CN3CCOCC3)cc2)sc1C(N)=O	nt	nt	27.2%	nt	nt	nt
CC1CC(C)CN(CCCNC(=O)c2ccc(CS(=O)(=O)Cc3cccc(Cl)c3)o2)C1 (stereo not given)	-12.3%	-14.3%	nt	?	i	?
COCc1cc(=O)[nH]c(/N=C(\N)Nc2ccc(C)cc2C)n1	-14.4%	-14.5%	-4.2%	-7.7%	i	4.1%
COc1cccc(-c2nc3n(n2)C(c2cccs2)C(C(=O)Nc2cccnc2)=C(C)N3)c1 (stereo not given)	-44.4%	-14.5%	2.3%	?	i	14.6µM*
O=C(Cc1c(F)cccc1Cl)Nc1ccccc1C(=O)N1CCOCC1	10.7%	1.7%	4.9%	2.0%	i	1.3%
CCC(c1ccccc1)C(CC)c1cc(O)c(O)c(O)c1 (stereo not given)	-47.5%	?	?	8.2µM*	?	16.4µM*
CC(=O)N1CCC2(CCCN(c3cccc(-c4ccccc4)c3)C2)CC1	nt	nt	nt	?	nt	16.4µM*
CCN(CC(=O)NCc1ccc(Cl)cc1)C(=O)CSc1cccc(C(F)(F)F)c1	-3.9%	-20.2%	1.3%	18.4µM*	i	18.4µM*
O=C(Nc1nc2ccccc2n1CCN1CCOCC1)c1cn(-c2ccccc2)nc1-c1ccccc1	-11.1%	-13.0%	?	18.4µM*	?	18.4µM*
C/C(=N\Nc1ccc(Cl)c(C(=O)O)c1)c1cccc([N+](=O)[O-])c1	-6.3%	0.5%	nt	-10.4%	i	-2.7%
COc1ccc2c(CNCCc3ccccc3)c(C(=O)O)n(Cc3cccc(F)c3)c2c1	-30.6%	?	nt	18.4µM*	nt	?
Cc1cc(Cl)c2oc(C(=O)N(C)Cc3cc(C)[nH]n3)c(C)c2c1	2.5%	8.2%	4.4%	-7.1%	i	-13.7%
CCN1C(=O)N(C)[C@@H](c2ccccc2)C(C(=O)OC)=C1C	-4.6%	-3.0%	0.1%	?	i	2.5%
CCOC(=O)CSc1nc(N)c2c3c(sc2n1)CCCC3	-19.4%	0.2%	13.5%	-15.2%	?	6.0%
CCCCOc1ccc(C(=O)N(Cc2ccc(N(C)C)cc2)Cc2ccco2)cc1	-23.4%	nt	nt	13µM*	nt	?
SMILES	HepG2 tox	TGFb SMAD3 inh	ATXN2 expr inh	TDP1 cell noCPT	ATXN viability	DT40 TDP1 CPT
O=C(C1CCCCC1)N1CC(=O)N2CCCc3ccccc3C2C1 (stereo not given)	nt	nt	-14.2%	nt	i	nt
O=S(=O)(NCCC1=CCCCC1)c1cccc(S(=O)(=O)N2CCOCC2)c1	-85.0%	-0.6%	-26.8%	5.8µM*	i	5.17µM*
CCc1ccc(NC(=O)[C@H](CSCc2ccccc2)N2Cc3ccccc3C2=O)cc1	-9.4%	-5.0%	-3.3%	?	?	-19.8%
O=C1NC(c2cccs2)Nc2sc3c(c21)CCCC3 (stereo not given)	3.4%	23.3%	2.3%	3.26µM*	i	4.11µM*
CN(/N=C/c1cccnc1)c1cnn(-c2ccc(F)c(Cl)c2)c(=O)c1Cl	2.8%	0.6%	-1.5%	-8.5%	i	-25.5%
c1ccc2c(CCNc3ncnc4nc[nH]c34)cccc2c1	-39.2%	-6.7%	-10.6%	18.4µM*	i	23.1µM*
c1ccc2c(N3CCCCCC3)nc(CN3CCCCC3c3nccs3)nc2c1 (stereo not given)	nt	nt	nt	?	?	-4.5%[9.04 µM]
COc1ccc(NC(=O)CSC2=Nc3ccccc3C3=NC(CCC(=O)NCCc4ccccc4)C(=O)N23)c(OC)c1 (stereo not given)	-7.6%	0.2%	nt	8.2µM*	nt	23.1µM*
O=C(N/N=C/c1cc([N+](=O)[O-])ccc1O)NC12CC3CC(CC(C3)C1)C2	-24.5%	?	2.5%	?	?	?
Cc1ccc(Cn2cc(CCC(=O)NC3CCCCC3)c3ccccc32)cc1	-24.1%	?	nt	14.6µM*	nt	?
O=C1CCCC(O)=C1C=Nc1ccc(O)cc1	-19.9%	11.4%	4.6%	25.9µM*	i	?
COc1ccc(CC(=O)NNC(=S)NCC2CC2)cc1OC	-8.2%	-2.4%	8.8%	?	i	-27.6%
Cc1ccc(NN2C(=O)C=C(c3ccc(Cl)cc3)C2=O)cc1	-54.5%	?	25.1µM*	4.11µM*	nt	5.8µM*

Bioassay records as filed in PubChem.
